Where “and” joins values, the source holds several entries; their conditions need not be identical. Identical values can stand only once. Results filed as inconclusive are left out. Calls of active or inactive are those of the source. Unless noted, calls follow the shape of the dose curve; as a rule, active = well fitted curve in the direction sought with a large enough effect; inconclusive = small, poorly fitted or top-dose-only effect, or another doubt; inactive = no such curve, though single readings can be large; an effect the other way counts as inactive or inconclusive.
Columns and labels:
[1] = biological target: Beta-2 adrenergic receptor (Homo sapiens) (UniProt P07550); test: qHTS validation assay of beta-arrestin-biased ligands of beta2-adrenergic receptor (AID 485366); also: 0% is about no effect
Outline: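 Values derive from curve-fitted %Activity of a luminescent beta-arrestin recruitment reporter; compounds tested up to 46 microM on Tango cells for 18 hr at 37 degrees C, 5% CO2.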

[2] = Quantitative high throughput screen for delayed death inhibitors of the malarial parasite plastid, 96 hour incubation (AID 488745); also: series mostly up to about 29 µM; % is scaled to controls: 0 for no effect and ±100 for the full control effect; nearly all actives have a fitted effect of over 70% in size
Outline: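 P. falciparum carrying an integrated firefly luciferase reporter, grown in erythrocytes (2% hematocrit, 0.1% parasitemia final) in RPMI 1640/0.5% Albumax, was exposed to compound for 96 h (two generations) at 37 C, 5% CO2. Luminescence decrease indicated growth inhibition.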

[3] = Quantitative high throughput screen for delayed death inhibitors of the malarial parasite plastid, 48 hour incubation (AID 488752); also: % is scaled to controls: 0 for no effect and ±100 for the full control effect; nearly all actives have a fitted effect of over 65% in size
Outline: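 Erythrocytes infected with P. falciparum carrying an integrated firefly luciferase reporter (2% hematocrit, 0.1% parasitemia final) were exposed to compounds in RPMI 1640/0.5% Albumax for 48 h at 37 C, 5% CO2. Growth inhibition was scored as reduced luminescence.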

[4] = biological target: Thioredoxin reductase 1, cytoplasmic (Rattus norvegicus) (UniProt O89049); test: qHTS Assay for Substrates of Mammalian Selenoprotein Thioredoxin Reductase 1 (TrxR1) (AID 488772);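 also: NADPH fluorescence in the first read after selenite addition and not the 8 min delta; series mostly up to about 57 µM; 0% is about no effect; a drop in NADPH fluorescence below the no-compound background marks a TrxR1 substrate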
Outline: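 Quantitative HTS in Tris-HCl buffer at pH 7.5 with EDTA and Tween-20, using rat TrxR1, 400 uM NADPH and 400 uM selenite (final). A fall in initial NADPH fluorescence relative to background marked substrate behaviour.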

[5] = biological target: Thioredoxin reductase 1, cytoplasmic (Rattus norvegicus) (UniProt O89049); test: qHTS Assay for Inhibitors of Mammalian Selenoprotein Thioredoxin Reductase 1 (TrxR1) (AID 488773); settings: Potency: inhibition; also: nearly all actives have a fitted effect of over 40% in size; also: potency is read from the fitted curve at half-maximal effect
Outline: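 Steps: enzyme (90 nM) plus NADPH (400 uM final), 5 min at ~22 deg C; compound added, 15 min; selenite (400 uM final) added; fluorescence followed for 8 min. Concentration-response curves derived from the normalized delta values.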

[6] = biological target: Flap endonuclease 1 (Homo sapiens) (UniProt P39748); test: qHTS Validation Assay for the Inhibitors of Human Flap endonuclease 1 (FEN1) (AID 488816); also: % is scaled to controls: 0 for no effect and ±100 for the full control effect
Outline: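 FEN1, dispensed as a 10 nM reagent, was preincubated with pin-transferred compounds for 15 min at room temperature before substrate was added (50 nM final). Plates were read at 0 and 15 min, and a four-parameter Hill equation was fitted to the concentration-response data.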

[7] = biological target: M-phase phosphoprotein 8 (Homo sapiens) (UniProt Q99549); test: qHTS Validation Assay for Inhibitors for MPP8 Chromodomain Interactions with Methylated Histone Tails (AID 488949);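 also: AlphaScreen signal from MPP8 chromodomain bound to biotinylated H3K9me3 peptide; top concentration of the series differs between compounds; % is scaled to controls: 0 for no effect and ±100 for the full control effect; nearly all actives have a fitted effect of over 55% in size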
Outline: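 AlphaScreen proximity signal from streptavidin donor and Ni-chelate acceptor beads (10 ug/mL each) reported binding of MPP8 to trimethyl-K9 H3(1-18) peptide, both at 50 nM. The complex formed 30 min before a 30 min compound exposure at room temperature, in PBS pH 7.4.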

[8] = biological target: Chromobox protein homolog 1 (Homo sapiens) (UniProt P83916); test: qHTS Validation Assay for Inhibitors of HP1-beta Chromodomain Interactions with Methylated Histone Tails (AID 488953);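 also: loss of AlphaScreen luminescence from HP1-beta binding biotinylated H3K9me3 peptide; series mostly up to about 110 µM; % is scaled to controls: 0 for no effect and ±100 for the full control effect; nearly all actives have a fitted effect of over 50% in size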
Outline: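 HP1-beta (50 nM) was preincubated 30 min at room temperature with biotinylated H3(1-18)K9me3 peptide (50 nM) in PBS pH 7.4, 0.01% Tween-20, then with compounds 30 min. AlphaScreen signal was read after streptavidin donor/nickel chelate acceptor beads (10 ug/mL final).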

[9] = biological target: Methanococcus maripaludis chaperonin (MmCpn) (UniProt Q6LX38); test: High-Throughput Screening for Modulators of Cytosolic Chaperonin Activity: MmCpn Primary Screen (AID 488978);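 also: 50 nM MmCpn enzyme hydrolysing 30 µM ATP at 37 °C; 0% is about no effect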
Outline: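 ATPase activity of 50 nM MmCpn was assayed with 30 uM ATP, 10 minutes at 37C, after a 5 min compound preincubation at room temperature. ADP production was read as HTRF emission at 590 and 665 nm.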

[10] = biological target: Transient receptor potential cation channel subfamily V member 1 (Homo sapiens) (UniProt Q8NER1); test: HTS Assay for Compounds that Act as Enhancers of the Vanilloid Receptor 1 (AID 488979); also: 0% is about no effect
Outline: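 TRPV1-expressing cells loaded with Fluo-8 calcium dye; compounds added and calcium influx read kinetically for 3 min (agonist phase), then capsaicin at EC20 added and read 2 min more for enhancement. Fluorescence ex 480/em 520 nm.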

[11] = biological target: Thyrotropin receptor (Homo sapiens) (UniProt P16473); test: qHTS Assay for Antagonists of the Thyroid Stimulating Hormone Receptor (AID 488980); also: series mostly up to about 58 µM; 0% is about no effect
Outline: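 Inhibition of cAMP raised by EC80 TSH (4 nM final) was read by HTRF, with lysate cAMP competing against cAMP-d2 for cryptate antibody after 30 min at room temperature. The cells were transfected HEK293 held in phosphodiesterase inhibitor RO 20-1724 at 70 uM.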

[12] = biological target: D(1A) dopamine receptor (Homo sapiens) (UniProt P21728); test: HTS Assay for Allosteric Agonists of the Human D1 Dopamine Receptor: Primary Screen for Agonists (AID 488981); also: 0% is about no effect
Outline: (§1)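 Tetracycline-induced HEK293 T-REx cells force-coupled to calcium signalling were incubated overnight at 30 C and dye-loaded at room temperature. Calcium flux over 180 s after compound addition flagged agonists; a further 180 s read after EC20 dopamine flagged potentiators.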

[13] = biological target: D(1A) dopamine receptor (Homo sapiens) (UniProt P21728); test: HTS Assay for Allosteric Agonists of the Human D1 Dopamine Receptor: Primary Screen for Potentiators (AID 488982); also: 0% is about no effect
Outline: as §1

[14] = biological target: D(1A) dopamine receptor (Homo sapiens) (UniProt P21728); test: HTS Assay for Allosteric Agonists of the Human D1 Dopamine Receptor: Primary Screen for Antagonists (AID 488983);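 also: calcium flux response to an EC80 dopamine challenge measured with no-wash dye; % is scaled to controls: 0 for no effect and ±100 for the full control effect; nearly all actives have a fitted effect of over 65% in size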
Outline: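 Tetracycline-induced HEK293 T-REx cells expressing force-coupled D1 were plated overnight at 30 C, dye-loaded for calcium, and read kinetically. Compounds were pinned in, then an EC80 dopamine challenge followed after 180 s to reveal antagonism.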

[15] = Validation screen for small molecules that induce genotoxicity in human embryonic kidney (HEK293T) cells expressing luciferase-tagged ELG1 (AID 493106); also: 0% is about no effect
Outline: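 HEK293T cells expressing luciferase-tagged ELG1 were exposed to compound or DMSO vehicle for 16 hr at 37 °C, 5% CO2. Genotoxic stress raises ELG1 levels, so increased luciferase signal after ONE-Glo addition and 30 min at room temperature marks hits.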

[16] = biological target: Thyrotropin-releasing hormone receptor (Homo sapiens) (UniProt P34981); test: qHTS for Small Molecule Agonists and Allosteric Enhancers of Human TRH Receptor: Validation Screen for Agonists (AID 493127;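 active = calcium activation more than 3 SD above the typical response in the agonist read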;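 also: intracellular calcium rise by fluo-8 fluorescence before TRH EC20 addition; 0% is about no effect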); settings: TRH receptor agonist cell assay; at 2 µM; stronger effect = higher value
Outline: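 TRHR-expressing cells were plated overnight in serum-containing medium, then loaded with fluo-8 calcium dye at room temperature for 30 min–1.5 h. After a 10 s baseline, compound was pin-transferred and calcium fluorescence (ex 480/em 530) read kinetically for agonist response.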

[17] = qHTS for Inhibitors of Cell Surface uPA Generation: Validation Assay (AID 493164);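 also: RAW 264.7 macrophage cells exposed to compound for 18 h; 0% is about no effect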
Outline: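 RAW 264.7, 4000 cells/well, o/n plating; cpd 7-pt 1:5 dilution 2.45 nM–38.3 uM final; 18 h, 37 C/5% CO2; ATP-Lite, 5 s luminescence exposure.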

[18] = biological target: ATP-dependent 6-phosphofructokinase (Trypanosoma brucei brucei) (UniProt O15648); test: qHTS Assay to Find Inhibitors of T. brucei phosphofructokinase: hit validation (AID 492961);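 also: luminescence reports ADP formed as PFK phosphorylates fructose-6-phosphate with ATP; series mostly up to about 51 µM; % is scaled to controls: 0 for no effect and ±100 for the full control effect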
Outline: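 Reaction: 0.1 M triethanolamine pH 8.0, 5 mM MgCl2, F6P 0.5 mM, ATP 0.1 mM, PFK 1.25 nM, 45 min RT. Read-out: ADP-Glo luminescence. Analysis: concentration-response fits, classed by r2 and efficacy.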

[19] = Nrf2 qHTS screen for inhibitors: Validation (AID 493153; active = well fitted inhibition curve with a large enough effect in the main read-out, with a control signal flat, not every such curve was filed as active); settings: Potency: luciferase luminescence; viability change: measured here: cytotoxicity max response
Outline: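 A549 cells carrying an ARE-driven firefly luciferase reporter, in 5% FBS OPTI-MEM, were treated with compounds in concentration-response for 18-24 h at 37°C. Viability was read by CellTiter-Fluor fluorescence, then Nrf2 activity by luciferase luminescence.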

[20] = biological target: ATP-dependent 6-phosphofructokinase (Trypanosoma brucei brucei) (UniProt O15648); test: qHTS Validation Assay to Find Inhibitors of T. brucei phosphofructokinase (AID 485368)
Outline: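 Enzyme reaction in triethanolamine buffer pH 8.0 with 5 mM MgCl2, 0.01% Tween20 and 0.1% BSA; PFK 1.25 nM, F6P 0.5 mM, ATP 0.1 mM, 45 min RT. ADP quantified by ADP-Glo.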

Chain of Methanococcus maripaludis chaperonin (MmCpn) (Q6LX38 1-543): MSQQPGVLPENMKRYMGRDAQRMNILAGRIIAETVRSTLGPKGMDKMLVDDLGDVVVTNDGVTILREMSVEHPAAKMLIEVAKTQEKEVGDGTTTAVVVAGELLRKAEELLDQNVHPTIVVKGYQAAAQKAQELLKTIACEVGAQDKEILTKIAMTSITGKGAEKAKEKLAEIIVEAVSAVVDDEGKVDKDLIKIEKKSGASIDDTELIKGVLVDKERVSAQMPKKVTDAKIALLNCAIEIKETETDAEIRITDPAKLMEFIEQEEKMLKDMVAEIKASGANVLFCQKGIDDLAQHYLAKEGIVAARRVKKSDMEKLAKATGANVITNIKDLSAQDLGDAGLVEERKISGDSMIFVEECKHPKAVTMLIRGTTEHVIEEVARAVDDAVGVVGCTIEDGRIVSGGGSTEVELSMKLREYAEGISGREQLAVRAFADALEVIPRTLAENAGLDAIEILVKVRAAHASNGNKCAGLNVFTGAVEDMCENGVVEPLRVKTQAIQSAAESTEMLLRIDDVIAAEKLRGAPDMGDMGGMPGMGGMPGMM
Chain of D(1A) dopamine receptor (Homo sapiens) (P21728 whole entry, looked up): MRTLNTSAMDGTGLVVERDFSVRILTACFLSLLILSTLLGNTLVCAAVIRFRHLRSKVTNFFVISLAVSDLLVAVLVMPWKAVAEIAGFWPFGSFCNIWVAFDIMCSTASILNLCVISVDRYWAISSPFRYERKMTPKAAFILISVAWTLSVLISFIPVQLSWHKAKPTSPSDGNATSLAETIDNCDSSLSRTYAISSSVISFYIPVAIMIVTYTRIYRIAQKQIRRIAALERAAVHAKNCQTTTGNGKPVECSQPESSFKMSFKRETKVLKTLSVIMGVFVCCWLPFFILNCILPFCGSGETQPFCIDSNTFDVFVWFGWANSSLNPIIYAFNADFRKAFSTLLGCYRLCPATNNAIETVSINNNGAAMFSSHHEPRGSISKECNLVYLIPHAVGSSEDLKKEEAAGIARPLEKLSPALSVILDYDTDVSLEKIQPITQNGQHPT
Chain of Flap endonuclease 1 (Homo sapiens) (P39748 whole entry, looked up): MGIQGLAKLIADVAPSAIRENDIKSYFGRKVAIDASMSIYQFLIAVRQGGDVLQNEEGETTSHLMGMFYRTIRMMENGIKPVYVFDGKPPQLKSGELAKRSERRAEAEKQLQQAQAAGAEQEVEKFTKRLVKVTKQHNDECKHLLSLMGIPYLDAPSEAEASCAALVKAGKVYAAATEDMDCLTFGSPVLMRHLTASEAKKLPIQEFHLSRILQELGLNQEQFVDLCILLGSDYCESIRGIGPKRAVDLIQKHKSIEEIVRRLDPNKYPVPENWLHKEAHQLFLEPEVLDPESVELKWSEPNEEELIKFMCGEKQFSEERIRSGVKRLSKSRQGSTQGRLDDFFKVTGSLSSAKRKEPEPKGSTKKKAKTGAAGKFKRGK
Chain of M-phase phosphoprotein 8 (Homo sapiens) (Q99549 whole entry, looked up): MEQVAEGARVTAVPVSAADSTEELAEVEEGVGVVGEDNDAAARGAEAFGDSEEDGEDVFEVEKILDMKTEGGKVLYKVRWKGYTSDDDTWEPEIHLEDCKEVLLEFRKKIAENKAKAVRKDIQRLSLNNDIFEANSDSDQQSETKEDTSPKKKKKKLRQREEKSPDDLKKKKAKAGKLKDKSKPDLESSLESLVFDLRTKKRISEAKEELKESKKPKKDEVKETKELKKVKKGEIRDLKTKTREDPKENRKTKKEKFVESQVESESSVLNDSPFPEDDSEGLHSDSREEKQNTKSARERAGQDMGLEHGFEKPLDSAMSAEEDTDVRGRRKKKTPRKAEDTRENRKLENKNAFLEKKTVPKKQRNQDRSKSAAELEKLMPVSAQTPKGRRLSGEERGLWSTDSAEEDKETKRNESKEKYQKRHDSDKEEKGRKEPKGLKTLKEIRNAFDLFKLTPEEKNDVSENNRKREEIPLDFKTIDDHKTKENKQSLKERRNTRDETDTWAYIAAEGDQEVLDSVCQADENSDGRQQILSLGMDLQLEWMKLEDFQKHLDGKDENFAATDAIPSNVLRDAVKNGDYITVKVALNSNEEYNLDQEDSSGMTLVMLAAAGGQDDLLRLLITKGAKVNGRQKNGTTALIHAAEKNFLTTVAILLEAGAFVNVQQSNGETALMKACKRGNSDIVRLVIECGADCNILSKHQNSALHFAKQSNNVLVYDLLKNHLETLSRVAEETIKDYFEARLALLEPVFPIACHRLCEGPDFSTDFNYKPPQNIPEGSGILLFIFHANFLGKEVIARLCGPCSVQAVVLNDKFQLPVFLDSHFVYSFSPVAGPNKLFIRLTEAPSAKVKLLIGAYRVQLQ
Chain of ATP-dependent 6-phosphofructokinase (Trypanosoma brucei brucei) (O15648 whole entry, looked up): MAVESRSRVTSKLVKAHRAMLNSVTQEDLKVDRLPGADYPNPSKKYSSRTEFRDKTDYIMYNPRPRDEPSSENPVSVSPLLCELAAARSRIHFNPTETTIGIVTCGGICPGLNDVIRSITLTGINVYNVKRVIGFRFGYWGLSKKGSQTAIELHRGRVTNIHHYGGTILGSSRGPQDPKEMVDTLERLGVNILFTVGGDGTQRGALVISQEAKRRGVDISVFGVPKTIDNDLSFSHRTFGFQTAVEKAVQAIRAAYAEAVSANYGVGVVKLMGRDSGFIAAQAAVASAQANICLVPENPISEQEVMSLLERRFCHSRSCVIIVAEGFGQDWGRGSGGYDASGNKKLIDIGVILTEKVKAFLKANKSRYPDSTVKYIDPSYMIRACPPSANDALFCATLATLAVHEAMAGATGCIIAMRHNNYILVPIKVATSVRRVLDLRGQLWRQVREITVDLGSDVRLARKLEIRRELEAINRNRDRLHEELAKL
Chain of Chromobox protein homolog 1 (Homo sapiens) (P83916 whole entry, looked up): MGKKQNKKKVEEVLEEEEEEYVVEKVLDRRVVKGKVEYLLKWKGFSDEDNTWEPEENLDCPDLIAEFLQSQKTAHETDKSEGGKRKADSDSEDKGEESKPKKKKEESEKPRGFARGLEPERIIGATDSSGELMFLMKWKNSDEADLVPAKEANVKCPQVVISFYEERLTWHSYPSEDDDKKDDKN
Chain of Thioredoxin reductase 1, cytoplasmic (Rattus norvegicus) (O89049 whole entry, looked up): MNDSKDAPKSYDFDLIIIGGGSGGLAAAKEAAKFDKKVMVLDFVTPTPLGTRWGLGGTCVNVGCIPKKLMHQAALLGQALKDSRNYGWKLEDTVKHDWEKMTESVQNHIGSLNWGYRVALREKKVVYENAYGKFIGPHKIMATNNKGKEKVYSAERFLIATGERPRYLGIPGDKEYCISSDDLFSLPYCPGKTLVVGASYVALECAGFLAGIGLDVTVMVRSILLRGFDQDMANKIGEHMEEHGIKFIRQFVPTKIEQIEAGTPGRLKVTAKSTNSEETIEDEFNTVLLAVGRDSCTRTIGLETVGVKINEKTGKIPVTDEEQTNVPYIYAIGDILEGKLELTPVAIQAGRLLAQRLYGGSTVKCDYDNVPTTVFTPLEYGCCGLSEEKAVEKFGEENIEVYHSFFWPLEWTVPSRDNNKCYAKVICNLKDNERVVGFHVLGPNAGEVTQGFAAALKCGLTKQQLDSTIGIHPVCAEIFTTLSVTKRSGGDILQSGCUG
Chain of Beta-2 adrenergic receptor (Homo sapiens) (P07550 whole entry, looked up): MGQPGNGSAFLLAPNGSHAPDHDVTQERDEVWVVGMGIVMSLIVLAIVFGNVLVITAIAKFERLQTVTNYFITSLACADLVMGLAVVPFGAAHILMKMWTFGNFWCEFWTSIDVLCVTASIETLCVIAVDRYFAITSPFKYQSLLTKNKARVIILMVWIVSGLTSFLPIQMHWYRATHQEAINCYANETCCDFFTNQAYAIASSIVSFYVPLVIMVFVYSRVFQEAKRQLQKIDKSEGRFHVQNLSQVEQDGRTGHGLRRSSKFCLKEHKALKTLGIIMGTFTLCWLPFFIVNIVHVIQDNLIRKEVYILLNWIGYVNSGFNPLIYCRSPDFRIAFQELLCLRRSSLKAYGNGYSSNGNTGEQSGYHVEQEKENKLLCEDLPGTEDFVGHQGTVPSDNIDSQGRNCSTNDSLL
Chain of Thyrotropin-releasing hormone receptor (Homo sapiens) (P34981 whole entry, looked up): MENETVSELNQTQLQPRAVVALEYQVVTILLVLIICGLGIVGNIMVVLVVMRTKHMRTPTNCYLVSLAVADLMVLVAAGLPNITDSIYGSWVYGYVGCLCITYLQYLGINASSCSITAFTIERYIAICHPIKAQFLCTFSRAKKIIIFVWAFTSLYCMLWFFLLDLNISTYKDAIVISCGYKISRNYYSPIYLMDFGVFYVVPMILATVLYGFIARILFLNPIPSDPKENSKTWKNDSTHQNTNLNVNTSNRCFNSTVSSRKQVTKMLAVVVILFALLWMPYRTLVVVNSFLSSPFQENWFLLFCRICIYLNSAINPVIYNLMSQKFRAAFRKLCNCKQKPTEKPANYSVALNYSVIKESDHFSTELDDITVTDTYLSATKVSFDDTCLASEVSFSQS
Chain of Thyrotropin receptor (Homo sapiens) (P16473 whole entry, looked up): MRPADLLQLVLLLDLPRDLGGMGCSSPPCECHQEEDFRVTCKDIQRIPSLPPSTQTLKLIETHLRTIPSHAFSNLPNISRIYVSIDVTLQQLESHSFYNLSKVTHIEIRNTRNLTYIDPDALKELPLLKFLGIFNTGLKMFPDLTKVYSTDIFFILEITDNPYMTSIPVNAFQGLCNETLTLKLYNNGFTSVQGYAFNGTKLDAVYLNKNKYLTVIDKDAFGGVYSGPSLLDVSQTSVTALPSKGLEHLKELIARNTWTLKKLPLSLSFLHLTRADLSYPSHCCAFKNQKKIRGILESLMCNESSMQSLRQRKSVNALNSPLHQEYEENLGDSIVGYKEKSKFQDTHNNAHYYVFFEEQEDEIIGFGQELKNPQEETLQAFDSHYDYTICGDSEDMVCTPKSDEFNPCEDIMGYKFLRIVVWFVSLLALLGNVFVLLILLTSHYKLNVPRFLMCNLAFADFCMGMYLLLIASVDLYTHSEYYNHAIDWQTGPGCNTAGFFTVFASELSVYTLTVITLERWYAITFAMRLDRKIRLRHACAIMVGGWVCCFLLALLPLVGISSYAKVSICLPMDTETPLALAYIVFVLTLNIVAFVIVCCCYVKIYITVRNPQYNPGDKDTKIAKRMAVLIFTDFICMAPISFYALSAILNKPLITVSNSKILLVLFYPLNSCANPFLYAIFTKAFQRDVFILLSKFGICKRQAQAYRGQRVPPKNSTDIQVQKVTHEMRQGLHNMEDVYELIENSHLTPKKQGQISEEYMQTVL

c1ccc2c(c1)OCC(C1=NCCN1)O2 (centres undefined)
active: Potency [5] 7.52 µM
inactive: outcome [1] | Potency [2] | Potency [3] | outcome [4] | Potency [6] | Potency [7] | Potency [8] | outcome [9] | outcome [10] | outcome [11] | Potency [12] | Potency [13] | Potency [14] | Potency [15] | activation [16] 1.38% | outcome [17]

COc1ccccc1N1CCNCC1
inactive: outcome [1] | Potency [2] | Potency [3] | outcome [4] | Potency [6] | Potency [7] | Potency [8] | outcome [9] | outcome [10] | outcome [11] | Potency [12] | Potency [13] | outcome [18] | Potency [15] | activation [16] -7.69% | Potency [19] | outcome [17]
10.4%: viability change [19]

CCCN1CCC[C@@H]2Cc3[nH]ncc3C[C@H]21
inactive: outcome [1] | Potency [20] | outcome [4] | Potency [5] | Potency [6] | Potency [7] | Potency [8] | outcome [9] | Potency [12] | Potency [13] | Potency [14] | Potency [15] | Potency [19] | outcome [17]
1.53% and 0.366%: viability change [19]

C[C@@H]1O[C@@H](O[C@H]2C[C@@H](O)[C@]3(CO)[C@H]4[C@H](O)C[C@]5(C)[C@@H](C6=CC(=O)OC6)CC[C@]5(O)[C@@H]4CC[C@]3(O)C2)[C@H](O)[C@H](O)[C@H]1O
inactive: outcome [1] | Potency [20] | Potency [2] | Potency [3] | outcome [4] | Potency [5] | Potency [6] | Potency [7] | Potency [8] | outcome [9] | Potency [12] | Potency [13] | Potency [14] | Potency [15] | outcome [17]

CC(=O)[C@H]1CC[C@H]2[C@@H]3CC[C@H]4C[C@](C)(O)CC[C@]4(C)[C@H]3CC[C@]12C
inactive: outcome [1] | Potency [20] | outcome [4] | Potency [5] | Potency [6] | Potency [7] | Potency [8] | outcome [9] | Potency [12] | Potency [13] | Potency [14] | outcome [18] | Potency [15] | outcome [17]
